Results taken from PubChem BioAssay (NCATS).
Inconclusive results are not listed. The source made the active and inactive calls. Calls come from the whole dose curve. Where a SMILES comes first, the peptide text is derived from it. Bridges are numbered along the chain shown (N, C = ends). [ ]: non-standard residue; d: D form. hArg = N=C(N)NCCCC[C@H](N)C(=O)O; Mpa = O=C(O)CCS

Experiment: A High-Content qHTS Against Drug Library for the Identification of Small Molecules that Inhibit DYT1 Early Onset Primary Dystonia-Associated Cell Pathology (AID 1645839)
Conditions: HEK293 Flp-In EGFP-delE TorsinA, punctate imaging, 48 h; series mostly up to 46.1 µM; % pathology change, negative = correction: at the top concentration
Excerpt: Nicole Calakos M.D., Ph.D.
Duke University School of Medicine, Durham, NC
In DYT1 dystonia due to delGAG in the TOR1A gene, there is a robust and widely replicated finding of TorsinA protein mislocalization caused when the mutant protein is in excess of the wildtype protein (1-7). Stable HEK293 cell lines were created that replicate this phenomenon. Inducible expression of an EGFP-hu delE TorsinA encoding cDNA causes pronounced punctate cellular distribution. […] This phenotypic difference in EGFP-huTorsinA fusion protein distribution serves as an indicator of cell pathology. […] RNAi screen results with the assay were validated in DYT1 patient cell phenotypes, intersected with a known dystonia gene, and led to discovery of new human genetic dystonia associations.
The bioassay described herein is a high-content image screen with two readouts. The "%pathology" readout is the primary qHTS data channel, while the "cellcount" is the counterscreen qHTS channel. Desired active compounds are those that show inhibition in %pathology channel but no activity or minimal toxicity in cellcount readout.
1. Kustedjo, K., Bracey, M.H., and Cravatt, B.F. (2000). […] J. Biol. Chem. 275, 27933 - 27939.
2. Bragg, D.C., Kaufman, C.A., Kock, N., and Breakefield, X.O. (2004). Inhibition of N-linked glycosylation prevents inclusion formation by the dystonia-related mutant form of torsinA. Mol. Cell. Neurosci. 27, 417 - 426.
3. Gonzalez-Alegre, P., and Paulson, H.L. (2004). Aberrant Cellular Behavior of Mutant TorsinA Implicates Nuclear Envelope Dysfunction in DYT1 Dystonia. J. Neurosci. 24, 2593 - 2601.
4. Goodchild, R.E., and Dauer, W.T. (2004). Mislocalization to the nuclear envelope: an effect of the dystonia-causing torsinA mutation. Proc. Natl. Acad. Sci. U. S. A. 101, 847 - 852.
5. Kock, N., Allchorne, A.J., Sena-Esteves, M., Woolf, C.J., and Breakefield, X.O. (2006). RNAi blocks DYT1 mutant torsinA inclusions in neurons. Neurosci. Lett. 395, 201 - 205.
6. Hewett, J.W., Nery, F.C., Niland, B., Ge, P., Tan, P., Hadwiger, P., Tannous, B.A., Sah, D.W.Y., and Breakefield, X.O. (2008). siRNA knock-down of mutant torsinA restores processing through secretory pathway in DYT1 dystonia cells. Hum. Mol. Genet. 17, 1436 - 1445.
7. Calakos, N., Patel, V.D., Gottron, M., Wang, G., Tran-Viet, K.N., Brewington, D., Beyer, J.L., Steffens, D.C., Krishnan, R.R., and Zuchner, S. (2010). Functional evidence implicating a novel TOR1A mutation in idiopathic, late-onset focal dystonia. J. Med. Genet. 47, 646 - 650.
8. Rittiner* JE, Caffall* ZF, Hernandez-Martinez R, Sanderson SM, Pearson JL, Tsukayama KK, Liu AY, Xiao C, Tracy S, Shipman MK, Hickey P, Johnson J, Scott B, Stacy M, Saunders-Pullman R, Bressman S, Simonyan K, Sharma N, Ozelius LJ, Cirulli ET, Calakos N. Functional Genomic Analyses of Mendelian and Sporadic Disease Identify Impaired eIF2alpha Signaling as a Generalizable Mechanism for Dystonia. Neuron. 2016 Dec 21;92(6):1238-1251. doi: 10.1016/j.neuron.2016.11.012. Epub 2016 Dec 8. PMID: 27939583; PMCID: PMC5320521.
High-content, High-throughput Drug Screening Assay
The TorsinA mislocalization assay was modified from the previously published assay to accommodate compound testing in 1536 well format.1 Briefly, Flp-In T-REx 293 cells from Invitrogen in which a single copy of a cDNA is recombined into a specific genomic locus was used to create tetracycline-inducible expression of cDNA encoding either EGFP-hTOR1A (WT) or EGFP-delE hTOR1A (DYT1). WT and DYT1 cells were diluted to a concentration of 2 x 10^5 cells/mL in reduced serum media (DMEM High Glucose containing 1% tetracycline-tested FBS, 2 mM L-Glutamine, and 1% Penicillin/Streptomycin). 4 µl of WT cells and 4 µl of DTY1 cells were added to column 1 and columns 2-48, respectively, of a poly-D-lysine-coated, low base, black, clear bottom 1536 well plate (Corning, Corning, NY) using the BioRAPTR FRD Microfluidic Workstation (Beckman Coulter, Indianapolis, IN). The final cell number was 800 cells/well. […]

Row | Structure (SMILES) | % pathology change, negative = correction
1 | OCc1ccc(Cl)cc1Cl | 1.65% (inactive)
2 | CO[C@@]1(NC(=O)C(C(=O)O)c2ccc(O)cc2)C(=O)N2C(C(=O)O)=C(CSc3nnnn3C)CO[C@@H]21 (stereo not given in full) | 4.24% (inactive)
3 | O=C(O)c1ccc(OCCCOc2ccc(C(=O)O)cc2)cc1 | -0.572% (inactive)
4 | C=CCOc1ccccc1OCC(O)CNC(C)C (stereo not given) | -23.1% (inactive)
5 | Cc1c(C(=O)NCCO)[n+](=O)c2ccccc2n1[O-] | -6.75% (inactive)
6 | O=c1[nH]c(=O)n([C@H]2C[C@H](O)[C@@H](CO)O2)cc1I | 13.6% (inactive)
7 | CC(C)(C)C(=O)OCOC(=O)[C@@H]1N2C(=O)[C@@H](NC(=O)[C@H](N)c3ccccc3)[C@H]2SC1(C)C | -4.13% (inactive)
8 | O=C(O)Cc1ccc(CCNS(=O)(=O)c2ccc(Cl)cc2)cc1 | 17.9% (inactive)
9 | O=C1CC[C@@H](C(=O)O)N1 | -0.87% (inactive)
10 | NC(=O)[C@@H]1CSSCCC(=O)N[C@@H](CCCCN=C(N)N)C(=O)NCC(=O)N[C@@H](CC(=O)O)C(=O)N[C@@H](Cc2c[nH]c3ccccc23)C(=O)N2CCC[C@H]2C(=O)N1 ([Mpa][hArg]GDWPC-NH2; disulfide 1-7) | -2.97% (inactive)
11 | CN1CC(=O)NC1=N | 7.44% (inactive)
12 | Cc1ccc(C(C)C)c(O)c1 | 0.812% (inactive)
13 | OC[C@@H](O)[C@@H](O)[C@H](O)[C@H](O)CO | 14.2% (inactive)
14 | CC(C)C[C@@H](N)C(=O)O | 6.43% [at 19.1 µM] (inactive)
15 | Cc1c(C)c2c(c(C)c1OC(=O)c1cccnc1)CC[C@@](C)(CCC[C@H](C)CCC[C@H](C)CCCC(C)C)O2 | 10.9% (inactive)
16 | O=c1[nH]c2cc(C(F)(F)F)c(N3CCOCC3)cc2n(CP(=O)(O)O)c1=O | 6.63% (inactive)
17 | COc1ccc(C(=O)NCc2ccc(OCCN(C)C)cc2)cc1OC | 0.0277% (inactive)
18 | CCCNC(C)C(=O)Nc1c(C)csc1C(=O)OC (stereo not given) | -19.8% (inactive)
19 | CCOC(=O)[C@H](CCc1ccccc1)N[C@@H](C)C(=O)N1Cc2cc(OC)c(OC)cc2C[C@H]1C(=O)O | -0.664% (inactive)
20 | O=C(O)CNC(=O)c1ccccc1I | 3.07% (inactive)

Row | Structure (SMILES) | % pathology change, negative = correction
21 | CN1C(C)(C)CCCC1(C)C | 14.9% (inactive)
22 | CCCC(O)C(CC)CO (stereo not given) | 4.08% (inactive)
23 | CC1(C)S[C@@H]2[C@H](N=CN3CCCCCC3)C(=O)N2[C@H]1C(=O)O | -10.3% (inactive)
24 | Cc1cc(OI)c(C(C)C)cc1-c1cc(C(C)C)c(OI)cc1C | 1.88% (inactive)
25 | O=C(NCCCN1CCOCC1)c1ccc(Cl)cc1 | 3.27% (inactive)
26 | COC(=O)c1ccccc1C(=O)c1ccc(OCCN2CCCCC2)cc1 | -2.01% (inactive)
27 | CC(=O)Nc1cccc(O)c1 | 1.65% (inactive)
28 | Nc1c2c(nc3c1CCC3)CCCC2 | -2.21% (inactive)
29 | CC1(C)[C@@H](OC(=O)CCC(=O)O)CC[C@]2(C)[C@H]3C(=O)C=C4[C@@H]5C[C@@](C)(C(=O)O)CC[C@]5(C)CC[C@@]4(C)[C@]3(C)CC[C@@H]12 | -27.5% (inactive)
30 | NCC1CCC(C(=O)Oc2ccc(CCC(=O)O)cc2)CC1 (stereo not given) | 1.98% (inactive)
31 | O=C(O)CCC(=O)O | 2.73% (inactive)
32 | NS(=O)(=O)c1ccc(NC(=O)CCC(=O)O)cc1 | 12.1% (inactive)
33 | CC(=O)N[C@H]1[C@H]([C@H](O)[C@H](O)CO)OC(C(=O)O)=C[C@@H]1N=C(N)N | 3.99% (inactive)
34 | CCN1CC(CCN2CCOCC2)C(c2ccccc2)(c2ccccc2)C1=O (stereo not given) | 7.88% (inactive)
35 | O=C(NCN1CCOCC1)c1cnccn1 | -9.01% (inactive)
36 | CCCCCCCCCCOc1cc2c(=O)c(C(=O)OCC)c[nH]c2cc1OCC | 23.7% [at 4.63 µM] (inactive)
37 | CC(=O)OCC(=O)[C@@]1(O)CC[C@H]2[C@@H]3CCC4=CC(=O)C=C[C@]4(C)[C@@]3(F)[C@@H](O)C[C@@]21C | -8.69% (inactive)
38 | NC(=O)c1ccc([N+](=O)[O-])cc1Cl | -0.68% (inactive)
39 | O=C1c2ccccc2S(=O)(=O)N1CCCCN1CCN(c2ncccn2)CC1 | 11.5% (inactive)
40 | NC(=O)CC[C@@H](N)C(=O)O | 21.4% (inactive)
